# Unmarked numbers belong to inactive results. Records with an inconclusive call do not appear. For part of these data: Potency and affinity values are given separately. The source made the active and inactive calls. Unless noted, how the calls were made is not given here.
# Assays:
# [1] = Ebola virus entry assay, green fluorescence channel
# [2] = Ebola virus entry assay, blue channel fluorescence
# [3] = Ebola virus entry assay, ratio channel
# [4] = Ebola virus entry assay, reporter ratio channel; Channel type: primary
# [5] = qHTS assay for measurement of the activity of small molecule inhibitors on Zika virus induced Caspase-3 activity in human iPSC derived neural progenitor cells (hNPCs) (AID 1224857; active means well fitted inhibition curve with a large enough effect; further: % of control where 0% means no effect; nearly all actives have a fitted effect of over 65% in size); details: hNPCs ZIKV-induced caspase-3/7, Caspase-Glo luminescence, 6 h; series mostly up to 45.7 µM
# How it was run: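 Zika virus (2 FFU/cell) infection of human iPSC-derived NPCs, 6 h, following 1 h compound preincubation. Read-out: Caspase-Glo 3/7 luminescence.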
# [6] = qHTS assay for measurement of the activity of small molecule inhibitors on Zika virus induced Caspase-3 activity in human astrocytoma cells (AID 1224859; active means well fitted inhibition curve with a large enough effect;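 further: plate controls were ZIKV-infected untreated cells for no effect and uninfected cells for full effect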); details: SNB-19 ZIKV-induced caspase-3/7, luminescence, 6 h; series mostly up to 45.7 µM
# How it was run: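 Caspase activation in ZIKV-infected SNB-19 cells (2 FFU/cell, 6 h) measured by Caspase-Glo 3/7 luminescence after 30 min RT; compound pre-incubated 1 h; normalised to uninfected and infected controls.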
# Wherever efficacy is given: 0% is about no effect.
Structure (SMILES),efficacy [1] [%],AC50 [2],outcome [3],AC50 [4],Potency [5],outcome [6],AC50 [3],outcome [4]
CCN(CC)Cc1nccn1-c1ccc([N+](=O)[O-])cc1C(=O)c1ccccc1Cl,96.4,39.8 µM (active),inactive,39.8 µM (active),inactive,inactive,,
CC[C@H]1C[C@@H]2C[C@H]3c4[nH]c5ccc(OC)cc5c4CCN(C2)[C@@H]13,66.1,31.6 µM (active),,39.8 µM (active),inactive,inactive,39.8 µM (active),
CCCCCCCCCCCC[N+](C)(C)CCOc1ccccc1,-194,39.8 µM (active),,25.1 µM (active),inactive,inactive,25.1 µM (active),
CC(=O)OC1(c2ccccc2)CCN(CCc2ccccc2)CC1,56.2,31.6 µM (active),,31.6 µM (active),inactive,inactive,31.6 µM (active),
CC1COC2(c3ccccc3Cl)c3cc(Cl)ccc3NC(=O)CN12 (stereo not given),68,28.2 µM (active),,28.2 µM (active),inactive,inactive,28.2 µM (active),
CN1C(=O)[C@@H](NC(=O)c2cc3ccccc3[nH]2)N=C(c2ccccc2)c2ccccc21,-160,39.8 µM (active),inactive,,inactive,inactive,,inactive
CC[C@H](O)C(C[C@H](C)N(C)C)(c1ccccc1)c1ccccc1,49.4,11.2 µM (active),,8.91 µM (active),inactive,inactive,8.91 µM (active),
Oc1ccc2[nH]cc(CCCCN3CC=C(c4ccccc4)CC3)c2c1,50.4,6.31 µM (active),,8.91 µM (active),inactive,inactive,8.91 µM (active),
CN1[C@@H]2CC[C@H]1CC(OC(=O)c1cc(Cl)cc(Cl)c1)C2 (stereo not given in full),82.4,25.1 µM (active),,28.2 µM (active),inactive,inactive,28.2 µM (active),
COc1cc(C[C@@H](C)N)c(OC)cc1Br,42.4,31.6 µM (active),,31.6 µM (active),inactive,inactive,31.6 µM (active),
O=C(N[C@@H]1N=C(c2ccccc2F)c2cccc3c2N(CC3)C1=O)c1cc2ccccc2[nH]1,-148,25.1 µM (active),,15.8 µM (active),inactive,inactive,15.8 µM (active),
CC(C(O)c1ccccc1)N(C)C/C=C/c1ccccc1 (stereo not given),90.1,22.4 µM (active),inactive,35.5 µM (active),inactive,inactive,,
CCOC(=O)C1(c2ccccc2)CCN(CCc2ccc(N)cc2)CC1,105,28.2 µM (active),,20 µM (active),inactive,inactive,20 µM (active),
CC(Cc1ccccc1)NCc1ccccc1Cl (stereo not given),-110,14.1 µM (active),,14.1 µM (active),inactive,inactive,14.1 µM (active),
CCC(=O)C(CCN(C)C)(c1ccccc1)c1ccccc1,68.8,28.2 µM (active),,31.6 µM (active),inactive,inactive,31.6 µM (active),
